Measurements as given in PubChem BioAssay.
Calls of active or inactive are those of the source.

How the values were obtained:
Albumin (Bos taurus) = Albumin (Bos taurus) (UniProt P02769); experiment: bovine serum albumin binders on microarray, profiling panel, artefact control for SMM control protein annotation, biochemical, small-molecule microarray, Alexa647 label, 635/667 nm fluorescence (AID 1118); conditions: BSA-A647 binding, fluorescence 635 nm, higher = more signal;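 also: score merges 667 nm emission intensity and signal-to-noise per printed compound spot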
Chain of Albumin (Bos taurus) (P02769 whole entry, looked up): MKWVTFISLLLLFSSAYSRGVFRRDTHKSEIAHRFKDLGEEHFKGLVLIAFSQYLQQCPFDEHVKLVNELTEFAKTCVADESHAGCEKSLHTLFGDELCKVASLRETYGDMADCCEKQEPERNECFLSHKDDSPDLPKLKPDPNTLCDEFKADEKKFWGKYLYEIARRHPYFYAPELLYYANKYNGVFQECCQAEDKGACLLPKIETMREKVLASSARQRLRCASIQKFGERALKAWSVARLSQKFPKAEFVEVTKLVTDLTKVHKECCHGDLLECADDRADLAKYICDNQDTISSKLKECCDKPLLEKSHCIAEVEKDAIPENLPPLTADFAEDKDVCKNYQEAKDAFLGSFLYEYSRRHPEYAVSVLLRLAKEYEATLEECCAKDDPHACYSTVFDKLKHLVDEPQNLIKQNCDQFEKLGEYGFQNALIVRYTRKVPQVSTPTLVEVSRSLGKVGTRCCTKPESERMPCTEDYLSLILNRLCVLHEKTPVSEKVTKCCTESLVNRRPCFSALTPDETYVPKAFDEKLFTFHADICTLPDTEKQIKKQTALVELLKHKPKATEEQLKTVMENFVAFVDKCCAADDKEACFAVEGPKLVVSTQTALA

[1] = small-molecule microarray binders of probe aXIP, primary screen, biochemical, NeuroSMM set, 635/667 nm fluorescence (AID 1119); conditions: higher = more signal, called active from +8 up or from −8 down;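 also: probe is the protein aXip251-270 applied at 1 µg/mL to compound-printed slides; binding of probe to printed compounds measured as 667 nm fluorescence plus signal to noise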
[2] = small-molecule binders of probe aNOTCH3, primary screen, biochemical, small-molecule microarray, 635/667 nm fluorescence (AID 1120); conditions: higher = more signal;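 also: probe is a biotin-tagged antibody raised against NOTCH3 rather than NOTCH3 protein; score merges spot fluorescence near 667 nm with spot signal to noise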
[3] = small-molecule binders of probe aNOTCH2, primary screen, biochemical, small-molecule microarray, 635/667 nm fluorescence (AID 1121); conditions: higher = more signal;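 also: score merges feature fluorescence read at 667 nm with its signal to noise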
[4] = target: Carbonic anhydrase 2 (Homo sapiens) (UniProt P00918); experiment: CAII small-molecule binders, profiling panel, biochemical, small-molecule microarray, Alexa647-labelled CAII (AID 1122); conditions: CAII-A647 binding fluorescence, higher = more signal
[5] = COS7 lysate on small-molecule microarray, probe aHis, 635 nm (AID 1123); conditions: COS7 cell lysate, fluorescence, higher = more signal;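 also: z-score combines 667nm fluorescence intensity with signal-to-noise per printed compound spot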
[6] = compound binding in COS7 lysate, probe aLAP1, primary screen, cell lysate, small-molecule microarray (AID 1124); conditions: probe aLAP1, fluorescence, higher = more signal;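 also: lysate comes from COS7 cells expressing LAP1 and is applied at 0.3 µg/mL; score merges spot fluorescence near 667 nm with signal-to-noise over triplicate slides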
Sam68 (KHDRBS1) = experiment: Sam68 small-molecule binders, primary screen, biochemical, small-molecule microarray, 635 nm fluorescence (AID 1125); conditions: small-molecule microarray binding, higher = more signal;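 also: score merges 667 nm channel intensity with signal to noise over triplicate slides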
[7] = test system: Chordin-like protein 2 (CHRDL2); experiment: CHRDL2 small-molecule binders, primary screen, biochemical, small-molecule microarray, 635 nm fluorescence (AID 1126); conditions: small-molecule microarray binding, fluorescence 635 nm; higher = more signal;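 also: printed compound slides probed with Chrdl2 protein at 4 µg/mL for 1 h at 4 C; score merges 667 nm emission intensity with signal to noise over three replicate slides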
[8] = target: Concanavalin-A (Canavalia ensiformis) (UniProt P02866); experiment: ConA small-molecule binders, primary screen, artefact control for SMM control protein annotation, biochemical, small-molecule microarray, Alexa647 label, 635 nm (AID 1127); conditions: ConA-A647 binding fluorescence, higher = more signal;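 also: z combines 667 nm emission intensity with signal-to-noise across three replicate slides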
Chain of Concanavalin-A (Canavalia ensiformis) (P02866 whole entry, looked up): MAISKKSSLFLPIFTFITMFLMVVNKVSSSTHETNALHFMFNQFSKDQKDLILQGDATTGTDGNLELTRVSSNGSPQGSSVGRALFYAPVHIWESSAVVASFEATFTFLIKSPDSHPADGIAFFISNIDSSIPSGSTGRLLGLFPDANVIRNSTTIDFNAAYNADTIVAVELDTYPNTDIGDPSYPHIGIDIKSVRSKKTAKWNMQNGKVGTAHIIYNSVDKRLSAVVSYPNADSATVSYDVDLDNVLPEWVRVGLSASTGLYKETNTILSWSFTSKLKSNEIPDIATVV

| SMILES | composite z-score (Albumin (Bos taurus)) | composite Z-score [1] | composite z-score [2] | composite z-score [3] | composite z-score [4] | composite z-score [5] | composite z-score [6] | composite z-score (Sam68 (KHDRBS1)) | composite z-score [7] | composite z-score [8] |
| --- | --- | --- | --- | --- | --- | --- | --- | --- | --- | --- |
| COc1cc2c(cc1O)C(C1CC1)N(Cc1cc3c(cc1Br)OCO3)CC2 (stereo not given) | 0.137 | -0.431 (inactive) | -0.318 | -0.0703 | 0.593 | 0.478 | 0.283 | -1.09 | -0.14 | -0.207 |
| O=C1O[C@H](c2ccccc2)[C@H](c2ccccc2)N2[C@H]1[C@@H](C(=O)N1CCN(c3ncccn3)CC1)[C@]1(C(=O)Nc3ccc(C#CC4=CCCCC4)cc31)[C@H]2c1ccc(O)cc1 | 0.444 | -0.239 (inactive) | 0.0533 | -0.0282 | 0.413 | 1.81 | 0.853 | 1.3 | -0.0356 | 0.893 |
| O=C(NCc1ccccc1)[C@@]1(CCS(=O)(=O)c2ccccc2)N=C(c2ccc(OCCCO)cc2)O[C@H]1c1ccccc1 | 1.01 | 0.198 (inactive) | 0.471 | -0.0128 | 0.615 | 3.07 | 0.557 | 1.29 | -0.481 | 1.16 |
| COC(=O)c1c(CC[C@@H](CO)NC(=O)N[C@@H](C)Cn2cc(C3(O)CCCCC3)nn2)oc(C(C)=O)c1C(=O)OC | 0.0745 | 0.502 (inactive) | 0.0596 | -0.0466 | 0.421 | 0.377 | -0.0869 | 1.29 | 1.02 | 1.02 |
| COc1ccc([Si](C)(C)[C@H]2[C@H](CCO)O[C@@]3(C(=O)N(Cc4ccc(N5C(=O)COc6ccccc65)cc4)c4ccccc43)[C@@H]2C)cc1 | 0.373 | 0.485 (inactive) | -0.241 | -0.176 | -0.05 | 0.303 | -0.0122 | 0.504 | -1.13 | -0.116 |
| COC(=O)C(CC#Cc1ccc2c(c1)[C@]1(C(=O)N2)[C@H](c2ccc(O)cc2)N2[C@H](c3ccccc3)[C@H](c3ccccc3)OC(=O)[C@H]2[C@@H]1C(=O)Nc1nc2ccccc2s1)C(=O)OC | 0.847 | -0.516 (inactive) | 0.138 | -0.0454 | 0.556 | 2.21 | 0.445 | 1.31 | 0.806 | 1.12 |
| COc1ccc(CCNC(=O)[C@@]2(Sc3ccc(C)cc3)CC(=O)N(C3CCCCC3)[C@@H]2c2ccc(CO)cc2I)cc1 | 0.805 | 0.0371 (inactive) | -0.0111 | -0.0759 | 0.513 | 1.58 | 0.284 | 1.31 | 0.119 | 0.977 |
